# High-throughput results from PubChem.
# Rows were chosen to be rich in hits. Some 11% of all compounds tested hit in one or more screens of this group.
# HPGD inh – qHTS Assay for Inhibitors of HPGD (15-Hydroxyprostaglandin Dehydrogenase); purified HPGD, NADH fluorescence kinetic, PGE2 substrate; Potency, µM, without a hit: top-dose activity change, negative = inhibition, actives largely listed as inhibitors; 150,000 tested, 4.3% active; active = well fitted inhibition curve with a large enough effect, not every such curve was filed as active; inconclusive = small, poorly fitted or top-dose-only effect, or another doubt; inactive = no such curve, though single readings can be large or run the other way; also: potency is read from the fitted curve at half-maximal effect; % is scaled to controls: 0 for no effect and ±100 for the full control effect
# Target sequence (P15428 whole entry, looked up): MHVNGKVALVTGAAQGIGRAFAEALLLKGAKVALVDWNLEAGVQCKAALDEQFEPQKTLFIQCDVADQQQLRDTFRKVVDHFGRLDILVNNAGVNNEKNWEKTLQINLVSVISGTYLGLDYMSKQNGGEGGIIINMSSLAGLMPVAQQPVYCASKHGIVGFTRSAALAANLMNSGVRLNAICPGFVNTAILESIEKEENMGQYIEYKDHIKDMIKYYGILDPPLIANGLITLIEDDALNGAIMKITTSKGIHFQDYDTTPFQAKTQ
#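 20 nM HPGD preincubated 15 min at room temperature with compound in 50 mM Tris-HCl pH 8, 0.01% Tween 20. Started with 1 mM NAD+ and 30 uM prostaglandin E2; NADH fluorescence (360/450 nm) read 5 times over 30-s intervals, last minus first.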
# CBFb-RUNX1 inh – qHTS Assay for Compounds Blocking the Interaction Between CBF-beta and RUNX1 for the Treatment of Acute Myeloid Leukemia; Runt-related transcription factor 1 (Homo sapiens) + Core-binding factor subunit beta …; AlphaScreen CBFb-His/RUNX1-biotin binding, biochemical; Potency, µM (highest dose often 59.8 µM), for inactives: at the top dose activity, negative = inhibition, actives largely listed as inhibitors; 230,000 tested, under 10 active; AID 1477, 2009; also: % of control where 0% means no effect
#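 Bead-based AlphaScreen assay; binding partners His-tagged CBF-beta and biotinylated RUNX1 at 30 nM each. Compound exposure 15 min after a 20-min protein preincubation; bead step 90 min; all steps at room temperature.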
# HTT aggregate – qHTS Multiplex Assay to Identify Dual Action Probes in a Cell Model of Huntington: Aggregate Formation (GFP). PC12 HttQ103-GFP aggregates, Acumen cytometry, 40 h. 220,000 tested, 1.1% active. Potency, µM (titrated, usually from 46.1 µM), for the others: top-dose activity change, negative = inhibition, hits mostly inhibitors; also: potency is read from the fitted curve at half-maximal effect; % is scaled to controls: 0 for no effect and ±100 for the full control effect; nearly all actives have a fitted effect of over 60% in size
#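 Multiplexed with ATP-based cell death, this channel scores GFP aggregates in PC12 cells expressing inducible HTTex1-Q103-GFP. Induction used 100 nM tebufenozide; compounds were tested in concentration series.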
# ALDH1A1 block – qHTS Assay for Inhibitors of Aldehyde Dehydrogenase 1 (ALDH1A1); Purified ALDH1A1, NADH fluorescence, propionaldehyde substrate; 220,000 tested, 7.3% active; AID 1030, 2008; Potency, µM (titrated, usually from 75.3 µM), inactives show at the highest dose activity, negative = inhibition, most hits filed as inhibitors; active = well fitted inhibition curve with a large enough effect, not every such curve was filed as active; inconclusive = small, poorly fitted or top-dose-only effect, or another doubt; inactive = no such curve, though single readings can be large or run the other way;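 also: potency is read from the fitted curve at half-maximal effect; plate controls were no enzyme wells and a reference inhibitor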
# Target sequence (P00352 whole entry, looked up): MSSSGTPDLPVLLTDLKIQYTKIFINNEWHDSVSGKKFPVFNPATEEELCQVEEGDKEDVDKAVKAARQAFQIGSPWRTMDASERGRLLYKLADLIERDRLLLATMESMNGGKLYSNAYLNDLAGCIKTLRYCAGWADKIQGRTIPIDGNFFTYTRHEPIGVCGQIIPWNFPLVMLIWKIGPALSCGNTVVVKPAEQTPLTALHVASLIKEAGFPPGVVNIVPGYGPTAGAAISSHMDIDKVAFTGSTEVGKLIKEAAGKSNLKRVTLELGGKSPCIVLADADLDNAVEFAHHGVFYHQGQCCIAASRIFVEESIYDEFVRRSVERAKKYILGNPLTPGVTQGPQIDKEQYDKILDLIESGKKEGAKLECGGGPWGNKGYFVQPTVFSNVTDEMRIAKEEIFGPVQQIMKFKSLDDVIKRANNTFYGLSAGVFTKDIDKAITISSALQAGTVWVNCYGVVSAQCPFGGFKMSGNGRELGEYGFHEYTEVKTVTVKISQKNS
# PNC assembly inh – High Content Assay for Compounds that inhibit the Assembly of the Perinucleolar Compartment. PC3M PTB-GFP, PNC prevalence imaging, 16 h; stronger effect = lower value. 140,000 tested, 3.1% active. activity change (PNC), negative = inhibition, % at 10 µM;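 active = readout at or below -70, meaning at least 70% loss of cells showing the perinucleolar compartment, a nuclear body marking cancer cells; inconclusive = readout between -30 and a set limit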;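 also: plate controls were DMSO wells for no effect and camptothecin positive control wells for full effect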
#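 Read-out is percentage of cells bearing a perinucleolar compartment, from automated 20x imaging of fixed, Hoechst-stained PC3M PTB-GFP cells. Cells were seeded 4 h, then exposed 16 h to compound (23 nl of library stock) in duplicate plates.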
# HTT cytoprotect – qHTS Multiplex Assay to Identify Dual Action Probes in a Cell Model of Huntington: Cytoprotection (ATP). Potency, µM (series often up to 56.4 µM), for the others: cytoprotection (ATP increase), actives largely listed as activators. PC12 HTT-Q103 induced, cytoprotection, ATP luminescence, 40 h. 230,000 tested, 0.14% active. AID 1471, 2008; also: potency is read from the fitted curve at half-maximal effect; % of control where 0% means no effect; nearly all actives have a fitted effect of over 45% in size
#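 PC12 cells with ecdysone-inducible HTT exon 1 Q103-GFP, induced with 100 nM tebufenozide and co-treated with library compounds in a dose series (1536-well, 1500 cells/well). Cytoprotection read as ATP content by ATPlite luminescence.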
# * marks the source's active call; other numbers are inactive results; ? = inconclusive; . = no result given; ! = a repeat was not active; [ ] = another dose, or the depositor's remark. Unless noted, calls follow the shape of the dose curve; as a rule, active = well fitted curve in the direction sought with a large enough effect; inconclusive = small, poorly fitted or top-dose-only effect, or another doubt; inactive = no such curve, though single readings can be large; an effect the other way counts as inactive or inconclusive.
SMILES,HPGD inh,CBFb-RUNX1 inh,HTT aggregate,ALDH1A1 block,PNC assembly inh,HTT cytoprotect
COC(=O)C(C)Sc1n[nH]c(=S)s1 (centres undefined),25µM*,-3%,13%[9.22 µM],20µM*,-17,2%
O=C(CSc1nc2ccccc2s1)N/N=C/c1ccco1,-5%,?,-11%,20µM*,6,9%[10 µM]
NNC(=O)c1cccc(COc2ccc3c(c2)CCC3)c1,20µM*,2%,2%,6%,-7,.
CN(Cc1ccccc1)C(=O)c1[nH]cnc1C(=O)N[C@@H](CCCCNC(=O)OC(C)(C)C)C(=O)OC(C)(C)C,.,22%,11%[9.22 µM],-9%,.,0%[10 µM]
O=[N+]([O-])c1ccccc1Nc1ccccc1,-20%,?,25%,16%,.,6%
COC(=O)C1(C(C)=O)CC2=CC[C@@H]3C(=O)N(c4ccccc4)C(=O)[C@@H]3[C@@H]2Cc2ccccc2[C@@H]1C[N+](=O)[O-] (some centres undefined),-9%,0%,.,-9%,.,-38%
COC(=O)[C@@]1(Cc2ccc(OC)cc2)[C@H]2c3cc(C(=O)N(C)C)n(Cc4ccc(OC)c(OC)c4)c3C[C@H]2CN1C(=O)c1ccccc1,-8%,-21%,.,-5%,.,-4%
Nc1nonc1C(=O)N/N=C/c1ccc(Br)o1,.,-2%,11%[9.22 µM],0%,.,14%[10 µM]
COc1ccccc1NC(=S)NC(=O)/C=C/c1ccco1,28µM*,?,?,25µM*,4,24%[10 µM]
Cc1cc(/C=C2/SC(=S)N(c3ccc([N+](=O)[O-])cc3)C2=O)c(C)n1-c1cccnc1,?,-2%,4µM*,1.3µM*,39,.
Cc1ccc(/C=C/C(=O)NCCCN2CCN(CCCNC(=O)/C=C/c3ccc(C)o3)CC2)o1,-21%,-8%,1%,-6%,-22,10%[10 µM]
Cc1cc(O)c(C(=O)c2ccccc2C(=O)O)cc1C,-13%,7%,-3%,18µM*,31,9%
O=C(/C=C/Nc1ccc(Cc2ccc(N/C=C/C(=O)C(F)(F)F)cc2)cc1)C(F)(F)F,-17%,0%,-3%,-4%,-85*,-15%[10 µM]
CCOC(=O)c1c(NC(=O)C2CCCO2)sc(C)c1C (centres undefined),.,-7%,-7%,14µM*,.,-18%
COc1ccc(N2C(=S)NC3N2C(=S)NC3(C)c2ccccc2)cc1 (centres undefined),.,3%,-8%,25µM*,.,-56%
COC(=O)/C=C1\SC(N2CCOCC2)=C(c2ccc(OC)cc2)C1=O,.,16%,-6%,7.9µM*,.,-32%
COc1ccc(NCc2nc3ccccc3n2CCOc2ccc(C)cc2)cc1,-17%,?,?,-12%,-113*,.
CCC(=O)OCC(=O)C1(OC(=O)CC)C(C)CC2C3CCC4=CC(=O)C=CC4(C)C3(Cl)C(O)CC21C (centres undefined),-7%,9%,.,-2%,.,-52%
O=C(NC(=S)Nc1cc(C(F)(F)F)ccc1Cl)c1ccccc1,-11%,0%,7%,25µM*,45,-7%
CCOC(=O)C(C)Sc1nc(-c2ccc(OC)cc2)nc2c1c(=O)n(C)c(=O)n2C (centres undefined),?,5%,-22%,4%,15,-10%[10 µM]
NCC1CCC(N)C(O[C@@H]2C(O)[C@H](O[C@H]3OC(CO)C(O)C(N)C3O)[C@@H](N)C[C@H]2N)O1 (some centres undefined),-4%,5%,-7%,-5%,.,-4%
Cn1c(=O)c2c(nc(SCC(=O)O)n2Cc2cc3c(cc2Cl)OCO3)n(C)c1=O,25µM*,15%,5%,35µM*,58,12%
Cc1nn(-c2ccccc2)c2sc(C(=O)N3CCCCC3)cc12,4µM*,11%,-33%,1.8µM*,-16,-16%
Oc1c(C(c2ccccc2)N2CCCCC2)sc2ncnn12 (centres undefined),-20%,6%,-2%,1%,-2,11%[10 µM]
COc1cccc2c(=O)n(CC(=O)N3CCc4ccccc43)ccc12,-16%,6%,-3%,?,16,-3%[10 µM]
SMILES,HPGD inh,CBFb-RUNX1 inh,HTT aggregate,ALDH1A1 block,PNC assembly inh,HTT cytoprotect
Cc1c(NC(=O)c2ccc3c(c2)C(=O)N(CC2CCCO2)C3=O)cccc1C(=O)O (centres undefined),-5%,8%,-14%,?,-81*,-1%[10 µM]
COc1ccc(-c2n[nH]c(C(F)(F)F)c2-c2cc3ccccc3o2)c(O)c1,.,14%,3.5µM*,?,3,12%[10 µM]
Cc1ccc2[nH]c(=O)c(CN(Cc3nnnn3Cc3ccccc3)C3CCCC3)cc2c1,-12%,14%,0.89µM*,20µM*,28,-55%[10 µM]
CC(NC(=S)Nc1ccc(S(=O)(=O)N2CCOCC2)cc1)C1CC2CCC1C2 (centres undefined),-6%,-5%,?,20µM*,11,-27%[10 µM]
CCCSC1=N/C(=C/c2ccsc2)C(=O)N1c1ccccc1,-19%,?,-9%,14µM*,16,21%[10 µM]
Oc1ccc(O)c(-c2cnns2)c1,1.4µM*,3%,?,?,-20,.
Cc1cccc(C)c1NC(=O)CSc1nc(-c2ccco2)cc(C(F)(F)F)n1,-12%,5%,-13%,2%,?,16%[10 µM]
C=CCn1c(C)csc1=Nc1ccc(C(=O)O)cc1,.,5%,2%,0%,.,-34%
O=C(c1ccc(CN2CCc3ccccc3C2)cc1)N1CCc2ccccc2C1,3.2µM*,-1%,4%,-12%,16,15%
c1ccc(-c2ccc(N3CCCC4(CCNCC4)C3)cc2)cc1,?,.,.,?,.,-309%
Cc1ccccc1NC(=S)NC(NC(=O)c1ccccc1C)C(Cl)(Cl)Cl (centres undefined),-6%,1%,-18%,-15%,-16,-5%
COC1C(O)C(O)C(O)C(O)C1O (centres undefined),-1%,.,.,-7%,.,.
Fc1ccc(N/N=C2/CC(c3ccccc3)Oc3ccccc32)c(F)c1 (centres undefined),-29%,1%,-14%,?,-94*,.
O=C(Nc1ccc(N2CCCCC2)cc1)c1ccc(F)cc1,-3%,3%,?,-11%,?,-86%[10 µM]
Cc1cnc(CNc2ncnc3ccc(-c4ccccc4C(F)(F)F)cc23)cn1,.,.,.,-4%,.,-49%
